PubChem BioAssay (NCI)
Compounds without any hit were thinned out: in the full panel of roughly 83,000, 20% have a hit.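 96-well plates, one dose, 48 hours. Percent growth reported; active if below 10.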

Tests used:
Test in all cases: NCI-60 one-dose screen, 48 h (100 = growth as untreated, 0 = no growth, -100 = all killed)
SR leukemia = details: 10 µM
RPMI-8226 leukemia = details: 10 µM
OVCAR-8 ovarian = details: 10 µM
OVCAR-5 ovarian = details: 10 µM
OVCAR-4 ovarian = details: 10 µM
SK-OV-3 ovarian = details: 10 µM
IGROV1 ovarian = details: 10 µM
OVCAR-3 ovarian = details: 10 µM
HS 578T breast = details: 10 µM
NCI/ADR-RES ovarian = details: 10 µM
T-47D breast = details: 10 µM
BT-549 breast = details: 10 µM
MDA-MB-435 melanoma = details: 10 µM
SW-620 colon = details: 10 µM
MCF7 breast = details: 10 µM unless noted
HCT-116 colon = details: 10 µM
HCC-2998 colon = details: 10 µM
KM12 colon = details: 10 µM

Measured: growth

O=[N+]([O-])c1ccc(CO)cc1
inactive: SR leukemia 99.5% | RPMI-8226 leukemia 112% | OVCAR-8 ovarian 109% | OVCAR-5 ovarian 105% | OVCAR-4 ovarian 104% | SK-OV-3 ovarian 93.7% | IGROV1 ovarian 112% | OVCAR-3 ovarian 113% | HS 578T breast 98.9% | NCI/ADR-RES ovarian 107% | T-47D breast 88.3% | BT-549 breast 105% | MDA-MB-435 melanoma 90.3% | SW-620 colon 102% | MCF7 breast 91.1% | HCT-116 colon 101% | HCC-2998 colon 96.1% | KM12 colon 105%

COC(=O)c1ccc(C(C)C)cc1
inactive: SR leukemia 103% | RPMI-8226 leukemia 99.9% | OVCAR-8 ovarian 106% | OVCAR-5 ovarian 103% | OVCAR-4 ovarian 103% | SK-OV-3 ovarian 83.4% | IGROV1 ovarian 105% | OVCAR-3 ovarian 103% | HS 578T breast 119% | NCI/ADR-RES ovarian 103% | T-47D breast 82.3% | BT-549 breast 85.6% | MDA-MB-435 melanoma 99.8% | SW-620 colon 113% | MCF7 breast 93.1% | HCT-116 colon 85.1% | HCC-2998 colon 101% | KM12 colon 103%

C[C@@H](c1ccccc1)[C@@H](C(=O)O)c1ccccc1
inactive: SR leukemia 105% | RPMI-8226 leukemia 99.7% | OVCAR-8 ovarian 98.2% | OVCAR-5 ovarian 105% | OVCAR-4 ovarian 94.7% | SK-OV-3 ovarian 100% | IGROV1 ovarian 111% | OVCAR-3 ovarian 104% | HS 578T breast 110% | NCI/ADR-RES ovarian 105% | T-47D breast 101% | BT-549 breast 97.6% | MDA-MB-435 melanoma 104% | SW-620 colon 103% | MCF7 breast 93.4% | HCT-116 colon 102%

COCCCC/C(=N\OCCN)c1ccc(C(F)(F)F)cc1
inactive: SR leukemia 85.8% | RPMI-8226 leukemia 100% | OVCAR-8 ovarian 102% | OVCAR-5 ovarian 92.5% | OVCAR-4 ovarian 110% | SK-OV-3 ovarian 105% | IGROV1 ovarian 105% | OVCAR-3 ovarian 105% | HS 578T breast 97.6% | NCI/ADR-RES ovarian 102% | T-47D breast 86.4% | BT-549 breast 107% | MDA-MB-435 melanoma 99.4% | SW-620 colon 97.1% | MCF7 breast 108% | HCT-116 colon 101% | HCC-2998 colon 116% | KM12 colon 107%

CNc1nc(NC)c2cn[nH]c2n1
inactive: SR leukemia 96.7% | RPMI-8226 leukemia 99.2% | OVCAR-8 ovarian 111% | OVCAR-5 ovarian 106% | OVCAR-4 ovarian 108% | SK-OV-3 ovarian 97.2% | IGROV1 ovarian 109% | OVCAR-3 ovarian 114% | HS 578T breast 101% | NCI/ADR-RES ovarian 108% | T-47D breast 101% | BT-549 breast 103% | MDA-MB-435 melanoma 111% | SW-620 colon 106% | MCF7 breast 97.3% | HCT-116 colon 99.4% | HCC-2998 colon 100% | KM12 colon 105%

COc1ccc(Oc2c(I)cc(CC(NC(C)=O)C(=O)O)cc2I)cc1 (centres undefined)
inactive: SR leukemia 83.1% | RPMI-8226 leukemia 74.3% | OVCAR-8 ovarian 83.2% | OVCAR-5 ovarian 91.7% | OVCAR-4 ovarian 89.4% | SK-OV-3 ovarian 105% | IGROV1 ovarian 106% | OVCAR-3 ovarian 99% | HS 578T breast 95.7% | NCI/ADR-RES ovarian 62.4% | T-47D breast 74% | BT-549 breast 65.1% | MDA-MB-435 melanoma 85.1% | SW-620 colon 104% | MCF7 breast 89.2% | HCT-116 colon 79.6% | HCC-2998 colon 88% | KM12 colon 113%

CSC(=N\N=C\c1ccc(N(C)C)cc1)/N=C/N(C)C
inactive: SR leukemia 99% | RPMI-8226 leukemia 92.3% | OVCAR-8 ovarian 102% | OVCAR-5 ovarian 95.5% | OVCAR-4 ovarian 107% | SK-OV-3 ovarian 106% | IGROV1 ovarian 105% | OVCAR-3 ovarian 112% | HS 578T breast 90.1% | NCI/ADR-RES ovarian 119% | T-47D breast 94.9% | BT-549 breast 113% | MDA-MB-435 melanoma 102% | SW-620 colon 83.8% | MCF7 breast 97% | HCT-116 colon 102% | HCC-2998 colon 108% | KM12 colon 110%

CCOC(=O)c1cc2cccc(OC)c2oc1=O
inactive: SR leukemia 104% | RPMI-8226 leukemia 95.4% | OVCAR-8 ovarian 116% | OVCAR-5 ovarian 114% | OVCAR-4 ovarian 109% | SK-OV-3 ovarian 117% | IGROV1 ovarian 108% | OVCAR-3 ovarian 138% | HS 578T breast 121% | NCI/ADR-RES ovarian 111% | T-47D breast 106% | BT-549 breast 88.6% | MDA-MB-435 melanoma 110% | SW-620 colon 111% | MCF7 breast 105% | HCT-116 colon 101% | HCC-2998 colon 108%

CC(=O)c1c[nH]c2ccccc12
inactive: SR leukemia 91.4% | RPMI-8226 leukemia 110% | OVCAR-8 ovarian 98.6% | OVCAR-5 ovarian 111% | OVCAR-4 ovarian 99.8% | SK-OV-3 ovarian 108% | IGROV1 ovarian 101% | OVCAR-3 ovarian 120% | HS 578T breast 104% | NCI/ADR-RES ovarian 107% | T-47D breast 97.6% | BT-549 breast 104% | MDA-MB-435 melanoma 97.5% | SW-620 colon 105% | MCF7 breast 100% | HCT-116 colon 97.8% | HCC-2998 colon 108% | KM12 colon 120%
